PMC5540273 (PLoS ONE, 2017)

How the values were obtained:
Settings in all cases: concentration: 1 μM, replicates: in singlicate; n = 1
DAPK1 = tested on: DAPK1
DAPK2 = tested on: DAPK2
DAPK3 = tested on: DAPK3
DCAMKL1 = tested on: T1, DCAMKL1
T1 construct: gene DCLK1

DCAMKL2 = tested on: T2, DCAMKL2
T2 construct: gene DCLK2

DCAMKL3 = tested on: T3, DCAMKL3
T3 construct: gene DCLK3

DDR1 = tested on: DDR1
DDR2 = tested on: DDR2
DLK = tested on: T4, DLK
T4 construct: gene MAP3K12

DMPK2 = tested on: T5, DMPK2
T5 construct: gene CDC42BPG

DMPK = tested on: DMPK
DRAK1 = tested on: T6, DRAK1
T6 construct: gene STK17A

DRAK2 = tested on: T7, DRAK2
T7 construct: gene STK17B

DYRK1A = tested on: DYRK1A
DYRK1B = tested on: DYRK1B
DYRK2 = tested on: DYRK2
EGFR = tested on: EGFR
EIF2AK1 = tested on: EIF2AK1
EPHA1 = tested on: EPHA1
EPHA2 = tested on: EPHA2
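Also: KINOMEscan kinase panel screen.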

SMILES | %Inh (DAPK1) [%] | %Inh (DAPK2) [%] | %Inh (DAPK3) [%] | %Inh (DCAMKL1) [%] | %Inh (DCAMKL2) [%] | %Inh (DCAMKL3) [%] | %Inh (DDR1) [%] | %Inh (DDR2) [%] | %Inh (DLK) [%] | %Inh (DMPK2) [%] | %Inh (DMPK) [%] | %Inh (DRAK1) [%] | %Inh (DRAK2) [%] | %Inh (DYRK1A) [%] | %Inh (DYRK1B) [%] | %Inh (DYRK2) [%] | %Inh (EGFR) [%] | %Inh (EIF2AK1) [%] | %Inh (EPHA1) [%] | %Inh (EPHA2) [%]
N#Cc1ccc(-c2cc(-c3c[nH]nc3-c3ccccn3)ccn2)cc1 [GW693028] | 0 | 0 | 16 | 8 | 17 | 0 | 0 | 1 | 40 | 0 | 0 | 0 | 0 | 17 | 0 | 0 | 0 | 6 | 17 | 2
Cc1ccc(C(=O)NCC(N)=O)cc1-n1c(C)cc(OCc2ccc(F)cc2F)c(Br)c1=O | 0 | 0 | 15 | 3 | 17 | 19 | 15 | 3 | 0 | 0 | 0 | 0 | 5 | 0 | 0 | 0 | 11 | 0 | 25 | 40
O=C(NCCNc1ccnc(Nc2ccc(F)cc2)n1)c1cc2ccccc2s1 [GSK1379874] | 0 | 0 | 0 | 0 | 0 | 0 | 0 | 1 | 33 | 0 | 0 | 8 | 33 | 2 | 17 | 15 | 23 | 0 | 10 | 30
NS(=O)(=O)c1cccc(-c2ccc3nccc(-c4cccc(S(N)(=O)=O)c4)c3c2)c1 [GW867253] | 0 | 0 | 2 | 9 | 0 | 0 | 0 | 23 | 9 | 0 | 2 | 0 | 0 | 0 | 0 | 32 | 0 | 0 | 0 | 0
C[C@@H](Oc1cc(-n2cnc3ccc(NC(=O)NC(C)(C)C)cc32)sc1C(N)=O)c1ccccc1Cl [GSK346294] | 20 | 10 | 19 | 31 | 0 | 0 | 16 | 18 | 33 | 16 | 0 | 0 | 0 | 0 | 0 | 15 | 32 | 0 | 4 | 0
Cc1c2ccc(N(C)c3ccnc(Nc4cccc(S(N)(=O)=O)c4)n3)cc2nn1Cc1ccccc1.Cl.Cl [GW787226] | 0 | 1 | 0 | 24 | 0 | 0 | 97.7 | 96.8 | 0 | 0 | 8 | 3 | 16 | 0 | 0 | 0 | 5 | 0 | 21 | 4
CN(C(=O)c1ccc(-c2cc(-c3c[nH]nc3-c3ccccn3)ccn2)cc1)C1CCOCC1 [GW810083] | 11 | 2 | 0 | 0 | 0 | 19 | 0 | 36 | 14 | 0 | 0 | 1 | 2 | 0 | 9 | 9 | 0 | 0 | 0 | 0
COc1ccc(Nc2nccc(N3CCC(NC(=O)Nc4cc(C)ccc4C)C3)n2)cc1 (centres unmarked) [GSK1379741] | 0 | 0 | 10 | 0 | 0 | 4 | 23 | 0 | 0 | 0 | 0 | 0 | 0 | 14 | 0 | 12 | 33 | 0 | 30 | 0
COc1ccc(Nc2nccc(N3CCC(NC(=O)Nc4cccc(C(C)=O)c4)C3)n2)cc1 (centres unmarked) [GSK1379731] | 0 | 0 | 0 | 0 | 0 | 0 | 12 | 14 | 0 | 2 | 0 | 0 | 0 | 23 | 0 | 0 | 15 | 0 | 2 | 4
CCc1ccnc(/C=C/c2n[nH]c3cc(Sc4ccccc4C(=O)NC)ccc23)c1 | 17 | 0 | 0 | 0 | 0 | 8 | 0 | 13 | 30 | 0 | 6 | 12 | 0 | 8 | 4 | 0 | 0 | 14 | 0 | 0
